High-throughput results (PubChem)
Only some compounds are listed: those with a hit (about 4.7% of all), similar ones and a draw of the others.
Pyk2 oligo antag: antagonists of Pyk2 self-association, primary screen, Q293 cells, FERM NanoBiT luminescence, HTS. 0.83% of 99,000 active. z-score (the deposit names both 25 µM and 10 µM). active compounds read low;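 active = Z-score of -3 or lower, scaled per plate to the spread of control and sample wells; inactive = z-score above -3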;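 note: negative z-score means lost luminescence so less FERM oligomerization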
PLK1 kinase inh: human PLK1 kinase inhibitors, primary screen, biochemical, TR-FRET; Serine/threonine-protein kinase PLK1 (Homo sapiens), P53350; recombinant PLK1 kinase, TR-FRET peptide phosphorylation; inhibition, % at 10 µM; 0.53% of 97,000 active; AID 619, 2007;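 active = inhibition of 50% or more in the single-concentration screen; inactive = inhibition below 50%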
Cav32 inh: Cav3.2 calcium influx blockers – cell-based, Fluo-4 calcium fluorescence, FDSS, MLSMR library, primary screen; Voltage-dependent T-type calcium channel subunit alpha-1H (Homo sapiens), O95180; Cav3.2-expressing cells; active compounds read low; B-score at 10 µM; 4% of 100,000 active;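 active = single-dose well whose peak fluorescence ratio is a statistical outlier from its plate by either plate-standardised score or position-corrected B-score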
Target sequence (O95180 whole entry, looked up): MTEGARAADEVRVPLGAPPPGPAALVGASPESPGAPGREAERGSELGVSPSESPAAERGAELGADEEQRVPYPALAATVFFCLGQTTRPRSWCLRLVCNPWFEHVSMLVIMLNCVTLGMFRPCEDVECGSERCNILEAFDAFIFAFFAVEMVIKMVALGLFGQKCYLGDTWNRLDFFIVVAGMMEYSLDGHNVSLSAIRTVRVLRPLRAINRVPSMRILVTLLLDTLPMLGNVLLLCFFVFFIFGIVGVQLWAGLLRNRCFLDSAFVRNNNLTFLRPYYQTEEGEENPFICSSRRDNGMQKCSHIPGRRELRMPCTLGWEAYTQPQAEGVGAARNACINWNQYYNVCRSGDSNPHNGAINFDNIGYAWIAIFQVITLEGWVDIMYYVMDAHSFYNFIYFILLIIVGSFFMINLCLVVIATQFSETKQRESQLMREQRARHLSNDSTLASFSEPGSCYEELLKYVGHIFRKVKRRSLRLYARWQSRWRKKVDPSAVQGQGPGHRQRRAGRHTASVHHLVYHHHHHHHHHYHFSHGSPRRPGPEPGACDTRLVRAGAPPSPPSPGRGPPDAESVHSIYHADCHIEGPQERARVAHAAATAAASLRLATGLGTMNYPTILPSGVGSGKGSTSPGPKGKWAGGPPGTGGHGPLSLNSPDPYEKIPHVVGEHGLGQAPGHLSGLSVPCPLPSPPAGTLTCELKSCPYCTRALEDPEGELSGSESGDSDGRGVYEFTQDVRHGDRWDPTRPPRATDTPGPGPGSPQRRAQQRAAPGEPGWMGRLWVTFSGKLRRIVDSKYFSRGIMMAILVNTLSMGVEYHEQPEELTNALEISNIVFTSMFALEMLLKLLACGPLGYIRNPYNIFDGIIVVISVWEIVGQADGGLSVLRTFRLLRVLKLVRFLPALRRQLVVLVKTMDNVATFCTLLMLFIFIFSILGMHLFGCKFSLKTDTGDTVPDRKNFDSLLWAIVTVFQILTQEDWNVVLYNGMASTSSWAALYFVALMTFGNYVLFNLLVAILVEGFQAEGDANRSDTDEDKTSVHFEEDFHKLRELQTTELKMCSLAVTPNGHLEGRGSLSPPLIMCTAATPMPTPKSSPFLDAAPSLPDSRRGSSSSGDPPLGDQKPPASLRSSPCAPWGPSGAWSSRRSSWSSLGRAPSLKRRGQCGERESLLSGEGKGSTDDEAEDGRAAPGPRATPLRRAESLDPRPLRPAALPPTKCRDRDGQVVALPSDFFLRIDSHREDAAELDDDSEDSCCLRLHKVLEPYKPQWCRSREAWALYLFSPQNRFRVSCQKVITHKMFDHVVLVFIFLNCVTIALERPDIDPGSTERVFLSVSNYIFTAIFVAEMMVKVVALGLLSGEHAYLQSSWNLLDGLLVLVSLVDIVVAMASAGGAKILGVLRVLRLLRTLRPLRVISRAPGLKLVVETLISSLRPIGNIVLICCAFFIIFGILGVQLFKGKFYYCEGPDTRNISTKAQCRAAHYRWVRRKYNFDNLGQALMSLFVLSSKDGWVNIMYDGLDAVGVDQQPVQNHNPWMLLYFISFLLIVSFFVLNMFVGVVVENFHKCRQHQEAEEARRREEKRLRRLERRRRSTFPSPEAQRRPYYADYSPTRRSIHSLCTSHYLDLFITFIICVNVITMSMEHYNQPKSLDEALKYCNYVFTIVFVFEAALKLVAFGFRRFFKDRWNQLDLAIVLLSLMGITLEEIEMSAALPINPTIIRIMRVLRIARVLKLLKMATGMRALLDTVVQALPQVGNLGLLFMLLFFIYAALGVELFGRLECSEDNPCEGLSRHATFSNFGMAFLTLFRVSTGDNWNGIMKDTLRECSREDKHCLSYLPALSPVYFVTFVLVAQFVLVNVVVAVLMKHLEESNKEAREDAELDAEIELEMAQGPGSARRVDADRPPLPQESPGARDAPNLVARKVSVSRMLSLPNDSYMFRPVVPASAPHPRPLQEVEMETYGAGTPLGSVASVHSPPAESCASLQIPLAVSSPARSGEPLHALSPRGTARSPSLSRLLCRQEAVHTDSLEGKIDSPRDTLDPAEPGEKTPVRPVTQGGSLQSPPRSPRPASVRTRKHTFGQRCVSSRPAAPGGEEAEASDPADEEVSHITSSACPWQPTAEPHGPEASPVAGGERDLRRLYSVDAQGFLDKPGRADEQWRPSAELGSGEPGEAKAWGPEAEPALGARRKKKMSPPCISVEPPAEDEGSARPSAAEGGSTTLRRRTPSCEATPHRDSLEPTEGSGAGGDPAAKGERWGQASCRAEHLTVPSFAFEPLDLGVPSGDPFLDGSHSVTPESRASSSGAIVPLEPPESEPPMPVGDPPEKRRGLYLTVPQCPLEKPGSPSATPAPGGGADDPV
SDO1 yeast rescue: growth rescue of sdo1-depleted yeast, primary screen, S. cerevisiae, bone marrow failure model. S. cerevisiae sdo1-depleted JHY4D growth rescue, OD600 30 h; active compounds read high; pdr5 snq2 efflux-pump mutant strain. z-score at 10 µM. 0.21% of 140,000 active. AID 817, 2007;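 active = z-score above 3 at both the 24 hr and the 30 hr optical density reads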
Plk1 PBD FP: Plk1 polo box domain binding inhibitors, primary screen, biochemical, fluorescence polarization; Serine/threonine-protein kinase PLK1 (Homo sapiens), P53350; Plk1 PBD phosphopeptide binding; inhibition, %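 (tested at about 20 µM)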; 0.13% of 97,000 active; in the data active = inhibition above about 34%, passing the limit was not always enough
DAT uptake mod: changed hDAT dopamine uptake under cocaine IC80, either direction, primary screen, cocaine antagonist project, cell-based, LLC-PK1 hDAT, [14C]-dopamine uptake, MLSMR; 1.3% of 110,000 active; LLC-PK1 hDAT cells, [14C]-dopamine uptake with cocaine IC80; actives deviate in either direction; B-score at 10 µM; AID 449768, 2010; Sodium-dependent dopamine transporter (Homo sapiens), Q01959;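 active = Z score or B-score, a plate-position-corrected score, falls beyond the plate's 99.7% confidence bounds, in either direction; inactive = both scores lie inside the 99.7% bounds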
A number is an active result; i = inactive; nt = no result shown.

SMILES	Pyk2 oligo antag	PLK1 kinase inh	Cav32 inh	SDO1 yeast rescue	Plk1 PBD FP	DAT uptake mod
CCN(CC)c1ccc(-c2nc3cnccn3c2NC2CCCC2)cc1	i	i	-6.24	i	i	i
CC(=O)c1cccc(NC(=O)Nc2ccc3c(c2)N(C)C(=O)CS3)c1	-3.28	i	i	i	i	i
CC1(C)CCC23CC[C@]4(C)C(OC2=O)(C3C1)[C@H]1O[C@H]1C1[C@@]2(C)CC[C@@H](O)C(C)(C)C2CC[C@]14C (stereo not given in full)	nt	nt	i	nt	nt	i
CCc1cccc(C)c1NC(=O)c1ccc(CN2CCc3ccccc3C2)cc1	nt	nt	nt	i	nt	nt
O=C(CSc1nnc(Cc2ccccc2)n1-c1cccc(Cl)c1)NNC(=O)Cc1ccccc1	nt	nt	nt	i	nt	nt
Cc1nc2c(C(=O)NCCC(C)C)c[nH]n2c(=O)c1Cc1ccccc1F	i	i	-5.2	i	i	i
Cc1ccc(CC(=O)Nc2nc3c(s2)CCCC3)cc1	i	i	-5.25	i	i	i
CCOC(=O)c1cccc(-n2c(-c3ccc(OC)cc3)nc3nc4ccccc4nc32)c1	nt	nt	nt	i	nt	nt
CCOC(=O)C1=C(O)/C(=C/c2cn(CC(=O)N3CCCC3)c3ccccc23)SC1=Nc1ccccc1	i	i	i	i	i	-8.27
CCN(CC)c1ccc(NC(=O)CN2CCN(CC(=O)Nc3ccccc3F)CC2)cc1	i	i	i	i	i	2.5
CN(Cc1ccccc1)c1nc2c(c(=O)n(C)c(=O)n2C)n1CCCc1ccccc1	i	i	-6.3	i	i	i
Cc1ccccc1-c1nc(CS(=O)CC(=O)NCCN2CCOCC2)c(C)o1 (stereo not given)	nt	i	i	i	i	i
CCCc1[nH]n(-c2nc3ccccc3s2)c(=O)c1C=NCC(C)C	i	i	i	i	i	4.4
Cc1ccccc1NC(=O)/C(=C/c1ccco1)c1ccccc1	i	i	i	i	i	i
COc1cc(/C=N/NC(=O)c2nc(C)cc(C)n2)ccc1O	i	i	i	i	i	i
Cc1nc2ccccn2c1C(=O)NCc1ccc2c(c1)OCO2	i	i	i	i	i	i
Cc1cnc(NC(=O)c2sc3ccccc3c2Cl)s1	nt	nt	nt	i	nt	nt
CC12CC3(C)CC(C)(C1)CC(C(=O)Nc1nn[nH]n1)(C2)C3	i	i	i	i	i	i
O=C(Nc1nc2ccccc2s1)C1CCCN1S(=O)(=O)c1ccc(Cl)cc1 (stereo not given)	i	i	-5.3	i	i	i
CSC1=C(C#N)C(c2ccccc2Cl)C(C(C)=O)=C(C)N1 (stereo not given)	-3.1	i	i	i	i	i
COc1ccccc1OCCC(=O)OCC(=O)Nc1ncc(Cl)cc1Cl	i	i	i	i	i	i
O=c1c2ccccc2c(C=Nc2cccc(S(=O)(=O)NCc3ccco3)c2)c(O)n1-c1ccc(Cl)cn1	nt	nt	nt	i	nt	nt
CCO[C@H]1OC(C(=O)NC2CC2)=C[C@@H](c2csc3ccccc23)[C@@H]1CCCO	nt	nt	i	nt	nt	i
CCn1c(C(=O)NC(C)c2ccc3c(c2)OCCO3)cc2sccc21 (stereo not given)	nt	i	-5.1	i	i	i
Cc1ccc(C(=O)NCC(=O)OCC(=O)NC2CCS(=O)(=O)C2)cc1C (stereo not given)	nt	nt	nt	i	nt	nt
SMILES	Pyk2 oligo antag	PLK1 kinase inh	Cav32 inh	SDO1 yeast rescue	Plk1 PBD FP	DAT uptake mod
COC(=O)c1cn(CC(=O)N2CCCCCC2)c2ccccc12	i	i	i	i	i	i
N=C1C(=O)OCC1c1ccccc1NC(=O)CN1CCOCC1 (stereo not given)	nt	nt	nt	i	nt	nt
O=[N+]([O-])c1ccc2nc(SCc3ccccc3Cl)sc2c1	i	i	-4.15	i	i	i
COc1ccc(-c2nnc(NC(=O)C3=COCCO3)o2)cc1	nt	nt	nt	i	nt	nt
CCN(CC)S(=O)(=O)c1cccc(S(=O)(=O)N2CCCCC2)c1	i	i	i	i	i	i
Nc1cc(=O)nc(SCC(=O)NCc2ccccc2)n1CCc1ccccc1	i	i	i	i	i	-5.1
Cc1nc(CSc2ccc(Cl)cc2)cc(NCc2ccccc2)n1	i	i	-8.31	i	i	i
CCN(CC)c1ccc2cc(-c3nnc(-c4ccccc4)o3)c(=O)oc2c1	i	i	-11	i	i	i
O=C(COC(=O)c1cccs1)Nc1cccc(S(=O)(=O)N2CCOCC2)c1	nt	nt	nt	i	nt	nt
CC(NC(=O)CSC(=S)N(C)C)C12CC3CC(CC(C3)C1)C2 (stereo not given)	nt	nt	nt	i	nt	nt
COc1ccc(OC)c(NC(=O)COC(=O)CN(C)S(=O)(=O)c2ccc(C)cc2)c1	nt	nt	nt	i	nt	nt
Cc1cccc(OCC(O)CN2CC3(C)CC2CC(C)(C)C3)c1 (stereo not given)	nt	nt	nt	i	nt	nt
CC1=C(C(=O)OC2CCCCCC2)C(c2ccc(C)o2)C2=C(CCCC2=O)N1 (stereo not given)	i	nt	nt	i	nt	nt
COc1ccc(S(=O)(=O)Cc2ccc(C(=O)NCc3ccccn3)o2)cc1	nt	68.3	i	i	i	i
COc1cc(C(C(=O)NC2CCCCC2)N(Cc2cccs2)C(=O)Cc2c[nH]c3ccccc23)cc(OC)c1OC (stereo not given)	i	i	-6.5	i	i	i
CCNC(=O)CSc1nnc(-c2ccccc2Br)n1-c1cccc(C(F)(F)F)c1	nt	nt	nt	i	nt	nt
CC1CC(Nc2ccccc2)c2ccccc2N1C(=O)c1cccnc1 (stereo not given)	i	i	i	i	i	i
CCOc1ccc(-n2c(SCc3ccc(C#N)cc3)nnc2-c2cccnc2)cc1	i	i	-6.8	i	i	i
N#C/C(=C\c1cn(CCOc2ccccc2)c2ccccc12)C(=O)NCc1cccs1	nt	nt	nt	i	nt	nt
O=C1C(N2CCOCC2)=C(n2nnc3ccccc32)C(=O)c2ccccc21	i	i	i	i	i	-3.94
Cc1ccc(C(=O)O/N=C(\N)c2nonc2N)cc1	i	nt	nt	i	nt	nt
CCCC(=O)C1=C(O)C(C(=O)OC)C(C)(C)CC1=N (stereo not given)	i	i	i	i	i	-3.17
CCCC(=O)C1=C(O)C(C(=O)OC)C(C)(C)CC1=NC(C)(C)C (stereo not given)	i	i	4.05	i	i	i
Cc1c(C(=O)O)nn(-c2ccccc2)c(=O)c1C#N	nt	62.8	i	i	i	i
O=C(COC(=O)c1cccc(S(=O)(=O)N2CCOCC2)c1)Nc1ncc(C(F)(F)F)cc1Cl	i	i	i	i	i	i
SMILES	Pyk2 oligo antag	PLK1 kinase inh	Cav32 inh	SDO1 yeast rescue	Plk1 PBD FP	DAT uptake mod
COc1cccc(-c2cc(C(F)(F)F)nc(-n3cncn3)n2)c1	i	i	i	i	i	3.3
Cc1ccc(C(=O)Oc2ccccc2N2C(=O)C3C4CCC(C4)C3C2=O)cc1 (stereo not given)	nt	nt	nt	i	nt	nt
O=c1ccn(-c2cccc(C(F)(F)F)c2)nc1-c1ccn(-c2ccccc2)n1	i	i	-5.69	i	i	i
COc1ccc([N+](=O)[O-])cc1N(CC(=O)NCCC1=CCCCC1)S(C)(=O)=O	nt	nt	nt	i	nt	nt
CCC(C)c1ccc(NC(=S)NN2CCOCC2)cc1 (stereo not given)	nt	nt	nt	i	nt	nt
c1ccc(-c2nc3cnccn3c2Nc2ccc3c(c2)OCCO3)cc1	i	i	i	i	i	2.5
